hgDAF12 agonist – hgDAF-12 agonism, primary luciferase screen; HEK293 GAL4-hgDAF12 UAS-luciferase reporter, agonist luminescence; normalized to butyrate control; activation, % at 6.8 µM; actives 1.8% (n = 370,000);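 active means activation above a cutoff set at the mean of all screened compounds plus 3 SD, cut at about 10% in these data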;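 further: 0% = DMSO wells and 100% = sodium butyrate wells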
DAX1 inh-1 – inhibitors of human orphan nuclear receptor DAX1 (NR0B1); HEK293 Gal4-DAX1 luciferase reporter, luminescence; AID 504766; actives 0.99% (n = 340,000); inhibition, % at 6.75 µM;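 active means inhibition above the mean over all tested compounds plus 3 SD, cut at about 4.2% in these data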;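 further: 0% = DAX1-transfected cells with DMSO and 100% = empty-vector control cells with DMSO; inhibition shows as a rise in luminescence from relieved DAX1 repression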
Target sequence (P51843 207-470 limits assumed): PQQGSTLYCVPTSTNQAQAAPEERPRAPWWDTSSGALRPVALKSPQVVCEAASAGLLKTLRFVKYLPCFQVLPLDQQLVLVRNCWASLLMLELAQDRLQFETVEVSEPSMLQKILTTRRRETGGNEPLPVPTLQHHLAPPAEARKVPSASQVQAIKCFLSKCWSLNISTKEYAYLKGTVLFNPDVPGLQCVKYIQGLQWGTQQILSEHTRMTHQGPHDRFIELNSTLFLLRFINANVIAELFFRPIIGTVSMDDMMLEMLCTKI
hcDAF-12 act – H. contortus DAF-12 activation, primary screen; HEK293 hcDAF-12 lit1-tk-luc reporter, luminescence; 0% DMSO, 100% Δ7-dafachronic acid; actives 1.4% (n = 370,000); activation, % at 6.8 µM;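 active means activation above the mean of all tested compounds plus 3 SD, cut at about 5.5% in these data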;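 further: 100% = response to 3 µM Δ7-dafachronic acid high control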
ssDAF-12 act – activators of S. stercoralis DAF-12 nuclear receptor; HEK293 ssDAF-12/GRIP1 lit1-tk-luc reporter, luminescence; % of 3 µM dafachronic acid response; activation, % at 6.8 µM; actives 1% (n = 370,000);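 active means activation above the mean over all tested compounds plus 3 SD, cut at about 0.9% in these data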;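 further: 0% = DMSO-only wells and 100% = 3 µM delta7-dafachronic acid wells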
DAX1 inh-2 – DAX1 (NR0B1) inhibition, primary screen. HEK293T StAR-luciferase reporter, SF-1/DAX-1 repression relief. inhibition, % at 6.8 µM. actives 1.1% (n = 370,000). AID 652010;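 active means inhibition above the mean over all tested compounds plus 3 SD, cut at about 3.6% in these data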;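 further: 0% = DAX-1 cells with DMSO and 100% = cells lacking DAX-1 with DMSO; higher inhibition means more luminescence from relief of DAX-1 repression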
An asterisk follows results filed as active; . = not tested or not shown. Only some compounds are listed: those with a hit (about 4.1% of all), similar ones and a draw of the others.

SMILES	hgDAF12 agonist	DAX1 inh-1	hcDAF-12 act	ssDAF-12 act	DAX1 inh-2
Cc1cccc(C(O)c2cnc(C)n2Cc2ccccc2)c1 (stereo not drawn)	-3.1	-0.4	-2.4	-1.3	-0.8
CC(=O)N1C[C@H]2CON(C)[C@H]2C[C@H]1c1ccccc1Br	-0.8	0.0	-1.7	1.1*	-0.9
CC1CSc2ccccc2NC1=S (stereo not drawn)	-1.3	-0.5	0.7	-1.0	-0.6
O=C(Nc1ccc2c(c1)OCO2)c1cc(C2CCCCN2S(=O)(=O)Cc2ccccc2)on1 (stereo not drawn)	10.9*	.	3.8	-1.2	4.4*
O=C(c1ccccc1)c1nn(-c2ccc(Cl)cc2)cc1C(=O)c1cc2ccccc2oc1=O	-0.6	0.8	3.6	1.1*	0.8
Cc1ccc(-c2nc3cc(C)c(Br)c(C)n3c2Cc2ccccc2)cc1	9.6	.	5.6*	0.5	0.9
CCOc1ccc(N2C(=O)CC(N3CCN(c4ccc([N+](=O)[O-])cc4)CC3)C2=O)cc1 (stereo not drawn)	3.5	1.2	-2.8	-0.7	0.0
Cc1ccccc1C(=O)N/N=C1/SCC(=O)N1Cc1ccccc1	-5.5	-2.0	-2.2	15.5*	0.4
CCCCn1c2ccc(C)cc2c2nnc(SCCN3CCCCC3)nc21	-0.7	-0.3	-2.5	-1.6	-0.4
COc1ccc(-c2nnc(SCC(=O)Nc3ccc(S(=O)(=O)Nc4nccs4)cc3)n2-c2ccc(OC)cc2)cc1	1.4	.	-1.2	-1.4	-0.7
C/C(=N\NC(=O)c1ccccn1)c1ccc(Cl)cc1	9.2	.	5.3	-0.1	3.2
Cn1cnc([N+](=O)[O-])c1Sc1nnc(-c2ccccc2)c(-c2ccccc2)n1	-1.9	.	-0.8	-1.0	-1.1
O=C(CCc1ccccc1)N[C@H]1[C@H](OCc2ccccc2)CCC[C@@]12C(=O)N(Cc1ccccc1)c1ccccc12	-2.8	.	-0.5	-0.6	-1.0
O=c1oc(-c2ccc(Br)cc2)nc2ccccc12	7.3	2.9	2.7	0.9*	1.2
O=C(NCc1ccco1)C1CCCN(S(=O)(=O)c2ccccc2F)C1 (stereo not drawn)	-1.5	.	-2.8	-1.1	0.1
COc1cccc(-c2nc(N3CC(C)CC(C)C3)c3ccccc3n2)c1O (stereo not drawn)	-0.1	0.1	5.9*	0.0	-0.4
Cc1cccc(C(=O)Nc2ccc(NC(=O)c3cccc(C)c3)cc2)c1	-0.3	-1.3	0.6	-1.9	-0.9
CN(C)C1CN(Cc2cn(Cc3ccc(Cl)cc3)nn2)S(=O)(=O)C1 (stereo not drawn)	6.3	.	-1.7	-0.9	-0.6
Cc1cccc(CCN2C(Nc3ccccc3)=NC[C@@H]2CC(C)C)c1	0.5	6.7*	0.0	-1.3	-0.5
COCCN1Cc2cc(C(=O)OC)c3c(c2C1=O)c1cc(F)ccc1n3S(=O)(=O)c1cccc(C)c1	-0.2	.	-0.8	-1.2	-0.6
C[C@@H](C(=O)N=c1sc2ccccc2n1C)N1C(=O)C2CC=CCC2C1=O (stereo partly drawn)	-1.1	-0.9	1.3	1.0*	0.1
N#Cc1ccccc1S(=O)(=O)NC(=O)[C@H]1O[C@@H](n2cnc3c(N)ncnc32)[C@H](O)[C@@H]1O	-2.9	.	0.9	-0.7	-0.2
CN(c1ccc(OCC(=O)OCC(=O)NC2CCCC2)cc1)S(=O)(=O)c1ccc2ccccc2c1	0.8	-0.1	2.5	1.2*	1.0
COc1ccc(NC(=S)NC(=O)c2ccc(Br)o2)cc1	10.8*	0.7	1.1	0.3	1.2
Cc1cc(NC(=O)c2ccccc2Cl)no1	3.5	2.6	1.5	-0.1	0.9
SMILES	hgDAF12 agonist	DAX1 inh-1	hcDAF-12 act	ssDAF-12 act	DAX1 inh-2
O=C(O)c1ccc(N/N=C/c2c[nH]c3ccccc23)cc1	-0.3	-4.7	5.8*	-0.1	0.1
O=C(O)c1ccc(N2CCCCC2)cc1	-0.2	1.7	-0.7	-1.8	-0.1
Cn1c(-c2ccccc2)cc(=O)cc1-c1ccccc1	0.6	0.4	1.4	-1.1	0.8
Cc1cc(=O)[nH]c(N/N=C/c2c(C)nn(-c3ccccc3)c2Cl)n1	-0.2	-2.4	-2.9	-2.1	-1.5
CSc1nc2ccc(NC(=O)COc3ccccc3F)cc2s1	8.7	-0.5	3.4	-0.4	3.7*
CC(C)(C)c1ccc(C(=O)NCC(=O)NNC(=O)c2ccccc2O)cc1	1.0	-0.8	-0.1	-0.7	1.6
Cc1cc(/C=C(/C#N)C(=O)Nc2ccccc2)c(C)n1-c1cccnc1	10.8*	0.0	1.4	-1.3	1.9
N#C/C(=C(/O)CSc1nnc(Cc2cccs2)n1C1CCCCC1)c1nc2ccccc2[nH]1	-0.7	2.3	7.1*	0.9	0.1
O=C(CSCC(=O)Nc1cccc2ccccc12)Nc1cccc2ccccc12	-2.2	-1.1	1.1	-0.2	-0.3
CCN1CCN(C(=O)/C=C/c2ccc(C(C)C)cc2)CC1	1.2	0.4	-1.4	-0.7	-0.1
COc1cc(/C=N/NC(=O)Nc2ccccc2)ccc1OC(C)=O	12.2*	1.2	2.8	-0.1	1.2
O=C(CSc1nc(-c2ccc(F)cc2)cc(C(F)(F)F)n1)NCCN1CCOCC1	0.1	1.7	0.0	-1.4	0.2
CC1CCc2nc(NC(=O)CN3CCN(c4ccc(F)cc4)CC3)sc2C1 (stereo not drawn)	1.5	6.6*	-1.4	-2.1	-1.0
CC1CCc2c(sc(NC(=O)CCC(=O)O)c2C(=O)NC2CC2)C1 (stereo not drawn)	1.8	1.0	-0.8	-0.4	-0.5
CCOc1c(C)cnc2c1c(=O)n(Cc1c(F)cccc1Cl)c(=O)n2C	2.3	-0.1	-0.2	-1.2	-0.2
CCCCN1C(=O)/C(=C2\SC(N3CCOCC3)=NC2=O)c2ccccc21	1.9	-0.4	5.9*	-0.1	-0.1
Cc1cc2nc(-c3ccc(SCC(=O)Nc4ccc(S(=O)(=O)N5CCCC5)cc4)nc3)[nH]c2cc1C	10.3	-0.2	3.5	-0.1	3.7*
Cc1ccc2c(c1)c1c3n2CCN(CC#N)C3CCC1 (stereo not drawn)	2.1	6.5*	0.0	-0.8	0.6
NC(=O)C1CCN(C(=O)c2ccc3nc(N4CCCCC4)sc3c2)CC1	6.7	5.2*	0.9	-0.3	1.4
CC(=O)c1c(C)[nH]c(C(=O)CN2C(=O)NC3(CCCCC3)C2=O)c1C	0.1	0.4	-1.8	-0.9	4.1*
O=C(/C=C(\Nc1ccc(Cl)c(C(F)(F)F)c1)c1ccccc1)c1ccccc1	1.7	.	0.2	-0.8	1.3
Cc1ccc(S(=O)(=O)N/N=C/c2c[nH]c3ccccc23)cc1	0.8	-0.6	1.4	0.9*	-0.7
CN(CC(=O)Nc1cccc(F)c1)C(=O)c1cccc(S(=O)(=O)N2CCN(Cc3ccccc3)CC2)c1	-3.1	-2.4	-2.5	11.3*	-1.6
CCOc1cccc(C(=O)Nc2ccc3[nH]ncc3c2)c1	12.9*	0.8	4.7	-0.5	2.9
O=c1nc(/C=C/c2ccc(O)c(O)c2)oc2ccccc12	.	4.8*	.	.	.
O=C(COC(=O)c1cccc(F)c1)Nc1cccc(S(=O)(=O)N2CCOCC2)c1	0.7	1.6	1.0	-0.9	1.1
COc1ccccc1CNC(=O)C1CC(c2ccccc2[N+](=O)[O-])=NO1 (stereo not drawn)	1.1	-0.7	6.1*	-0.3	0.1
COc1ccc(-c2cc3c(=O)n(CC(=O)Nc4ccc(Cl)cc4)nc(C)n3n2)cc1	0.7	0.6	6.4*	-1.1	0.6
COc1cc(OC)cc(C(=O)Nc2sc3c(c2C(N)=O)CCC3)c1	6.8	1.3	0.9	1.1*	0.4
